Bioassay records from PubChem BioAssay.
Hits are enriched below; roughly 7.4% of the tested compounds scored in any of these assays.
ELG1 genotoxic: induces genotoxicity in HEK293T cells with luciferase-tagged ELG1; HEK293T ELG1-luciferase reporter, luminescence, 16 h; Potency, µM (top dose mostly 46 µM), for inactives: at the highest dose activity change, positive = activation, actives largely listed as activators; AID 504466; 1.3% of 330,000 active; further: % of control where 0% means no effect; nearly all actives have a fitted effect of over 60% in size
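After overnight (16 hr) compound treatment at 37 °C, ELG1-luciferase HEK293T cells were lysed with ONE-Glo; luminescence quantified 30 min later at room temperature.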
NPC1 promoter act: activators of NPC1 promoter; Huh7 NPC1 promoter luciferase reporter, 24 h; Potency, µM (series often up to 9.22 µM), without a hit: top-dose activation, actives largely listed as activators; 2.4% of 320,000 active; AID 485313; further: % of control where 0% means no effect; nearly all actives have a fitted effect of over 60% in size
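NPC1 promoter–luciferase Huh7 cells; 24 h compound; luminescence.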
SMN2 splice enh: enhancers of SMN2 splice variant expression. Potency, µM (doses to about 46.1 µM), for inactives: at the top dose activity change, positive = activation, most hits filed as activators. 2.8% of 210,000 active. HEK293 SMN2-luciferase splicing reporter, luminescence, 30-36 h; further: % of control where 0% means no effect; nearly all actives have a fitted effect of over 55% in size
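HEK293 cells carry an SMN2 […]–luciferase reporter in which exon 7 inclusion puts luciferase in frame. Cells were plated 10-12 h before compound addition, then incubated 30-36 h at 37C. ONE-Glo luminescence was read; sodium butyrate at 4.5 mM final served as control.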
FLuc counter: inhibits or activates purified firefly luciferase, miR-21 counter-screen; 6.9% of 360,000 active; purified FLuc, Km substrates, luminescence inhibition; Potency, µM (top dose mostly 57.5 µM), without a hit: at the top dose activity change, negative = inhibition, usual class: inhibitors; P08659; AID 588342;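 further: plate controls were vehicle for no effect and reference inhibitor for full effect; nearly all actives have a fitted effect of over 55% in size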
Target sequence (P08659 whole entry, looked up): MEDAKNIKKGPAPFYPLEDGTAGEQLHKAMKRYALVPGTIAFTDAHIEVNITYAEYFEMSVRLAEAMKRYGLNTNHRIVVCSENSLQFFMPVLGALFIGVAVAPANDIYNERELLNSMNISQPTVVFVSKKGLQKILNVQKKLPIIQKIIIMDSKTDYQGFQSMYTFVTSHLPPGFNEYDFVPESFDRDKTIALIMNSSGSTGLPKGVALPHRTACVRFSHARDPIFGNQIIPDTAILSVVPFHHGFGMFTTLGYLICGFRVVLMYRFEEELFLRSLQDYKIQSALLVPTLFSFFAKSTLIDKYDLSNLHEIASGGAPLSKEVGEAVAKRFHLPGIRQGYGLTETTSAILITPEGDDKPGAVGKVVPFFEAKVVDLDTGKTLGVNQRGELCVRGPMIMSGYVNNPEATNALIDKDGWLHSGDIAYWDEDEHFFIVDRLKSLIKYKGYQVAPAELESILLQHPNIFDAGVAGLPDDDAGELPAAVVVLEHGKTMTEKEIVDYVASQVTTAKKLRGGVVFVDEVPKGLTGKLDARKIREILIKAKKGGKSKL
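Biochemical qHTS of compounds, final roughly 60 µM downward over six points, against 10 nM purified firefly luciferase using Km concentrations of substrates (10 uM D-luciferin, 10 uM ATP) in Tris acetate pH 7.5 buffer; luminescence output.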
Rab9 prom act: Rab9 promoter activation; Huh7 Rab9 promoter-luciferase reporter, luminescence, 24 h; Potency, µM (top dose mostly 9.22 µM), for the others: at the highest dose activation, negative = inhibition, usual class: activators; 2.8% of 320,000 active; further: % of control where 0% means no effect; nearly all actives have a fitted effect of over 60% in size
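Luminescence from Amplite-detected luciferase (10 minutes, ambient) reports Rab9 promoter activation. Before that, stable Rab9-luciferase Huh7 cells (1500/well, reduced-serum OP-MEM I plus 10% FBS) were exposed to compound for 24 hours at 37C.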
* marks the source's active call; other numbers are inactive results; ? = inconclusive; · = not tested or not shown. The call rests on the fitted dose curve; in most records, active means well fitted curve in the direction sought with a large enough effect; inconclusive means small, poorly fitted or top-dose-only effect, or another doubt; inactive means no such curve, though single readings can be large; an effect the other way counts as inactive or inconclusive. Potency means the concentration at half of the fitted maximal effect.

SMILES | ELG1 genotoxic | NPC1 promoter act | SMN2 splice enh | FLuc counter | Rab9 prom act
COCCn1c(C)cc(C(=O)CSc2ccc(NC(C)=O)cc2)c1C | ? | ? | -42.0% | ? | 2µM*
CC(=O)c1ccc(NC2=NS(=O)(=O)c3ccccc32)cc1 | · | · | 9.3% | ? | ·
COc1ccc(C(=O)N[C@H](C(=O)Nc2nc3c(s2)CCCC3)C(C)C)cc1 | 14.7% | -1.6% | ? | 15.1µM* | 23.2%
Cc1ccc(/C=N/c2sc(Cc3ccccc3)c(C)c2C(N)=O)o1 | 0.1% | -0.1% | 22.2% | -5.9% | 2.1%
CCn1c(SCC(=O)NC(=O)Nc2ccc3c(c2)OCCO3)nnc1-c1cccs1 | 12.9% | 1.7% | -9.0% | 19µM* | 7.6%
N/C(=N\OC(=O)c1ccc(Cl)c(Cl)c1)c1cccc(CSc2ccccn2)c1 | ? | ? | · | 8.49µM* | ?
O=C(CSc1ccccn1)Nc1ccc2c(c1)OCCO2 | ? | 3.98µM* | · | 8.49µM* | 2.51µM*
O=C(Cn1c(=O)nc(-c2ccccc2)c2ccccc21)NCCCc1ccccc1 | · | · | -4.7% | 0.3% | ·
CCC1(C)Nc2ccccc2C(=O)N1O (stereo not given) | -1.6% | -7.9% | 16.2% | -2.1% | -2.3%
COc1ccc(CCNC(=O)Cn2cc(C(=O)c3ccccc3)c(=O)c3ccc(C)nc32)cc1OC | · | · | · | -1.2% | ·
Cc1ccc(-c2cc(-c3coc4ccccc4c3=O)c3c(n2)-c2ccccc2OC3)cc1 | · | · | 7.1% | -3.3% | ·
O=C(Nc1ccc(Cl)c(Cl)c1)c1ccccc1 | ? | 3.16µM* | · | 3.79µM* | 1.58µM*
CCc1ccc(C2=CC(c3c(F)cccc3Cl)n3c(nc4ccccc43)N2)cc1 (stereo not given) | · | · | · | 19µM* | ·
Cc1ccc(Cl)cc1NC(=O)C(C)n1nnc2sc3c(c2c1=O)CCCC3 (stereo not given) | · | · | -1.6% | -1.5% | ·
COc1ccc(-c2ccc3c(N)c(C(=O)Nc4ccc(C)cc4C)sc3n2)cc1OC | · | · | -8.2% | -2.1% | ·
Cc1cc2oc(C(=O)Nc3ccc(S(=O)(=O)N(C)Cc4ccccc4)cc3)cc(=O)c2cc1C | · | · | -1.4% | -1.2% | ·
Cc1cccnc1NC(=O)c1ccc(S(=O)(=O)N2CCCCCC2)cc1 | -1.4% | 1.9% | · | -0.2% | 4.6%
COC(=O)c1cc2c(s1)-c1ccccc1OC2 | 10.4% | 8.0% | 2.0% | 23.9µM* | -10.6%
COc1cccc2cc(NC(=O)C3CCCCC3)c(=O)oc12 | ? | 3.16µM* | ? | ? | 1.78µM*
S=C(c1ccc(-c2ccccc2Cl)o1)N1CCCCC1 | ? | 2.82µM* | 12.6µM* | 5.36µM* | 3.55µM*
O=C(NC(=S)Nc1ccc2oc(=O)ccc2c1)c1ccccc1F | 16.6% | -7.1% | · | -4.6% | -5.6%
N#CC1=C2Sc3ccccc3N2CCCC1=O | ? | ? | 5.9% | -18.9% | ?
COc1ccccc1CNC(=O)CCn1cnc2ccccc2c1=O | · | · | · | 3.2% | ·
Cc1csc(NC(=O)Cc2ccccc2Cl)n1 | ? | ? | · | 16.9µM* | 5.01µM*
O=C(CSc1nnc(-c2ccccn2)o1)Nc1cccc(Cl)c1 | 6.4% | ? | · | · | 2.24µM*
SMILES | ELG1 genotoxic | NPC1 promoter act | SMN2 splice enh | FLuc counter | Rab9 prom act
CCN=C1S/C(=C\c2ccc(-c3cccc(C(=O)O)c3)o2)C(=O)N1CC | 1.64µM* | 0.631µM* | 3.55µM* | 0.757µM* | 0.398µM*
O=C(NC(=S)Nc1ccc(F)cc1)c1ccc2c(c1)OCCO2 | ? | 0.631µM* | ? | 1.9µM* | 0.501µM*
Cc1ccccc1N=CC1=C(O)c2ccccc2C1=O | ? | ? | 8.91µM* | 0.135µM* | 0.251µM*
Clc1ccccc1-c1nc(N/N=C/c2cccnc2)c2ccccc2n1 | -2.5% | 2.7% | -20.5% | 0.5% | -0.6%
COc1cccc(CC(=O)Nc2ccc3c(c2)OC2(CCCC2)O3)c1 | 3.2% | 16.8% | · | 13.5µM* | 21.6%
CC(C)COC(=O)c1ccc2c(c1O)C(=O)c1ccccc1C2=O | 1.3µM* | 2µM* | ? | 1.35µM* | 3.16µM*
Cc1ccc(N(CC(=O)Nc2ccc(Br)cc2)S(=O)(=O)c2cccs2)cc1 | · | · | 1.0% | -2.0% | ·
